Source: PubChem BioAssay
An excerpt weighted towards active compounds, which were near 1% of everything screened.
USP2a block: qHTS Assay for Inhibitors of Ubiquitin-specific Protease USP2a Using CHOP2 as the Reporter; hit rate 0.01% among 330,000; Potency, µM (top dose mostly 38.3 µM), actives largely listed as inhibitors; USP2 core, Ub-CHOP2 coupled fluorogenic reporter, 485/531; Ubiquitin carboxyl-terminal hydrolase 2 (Homo sapiens), O75604
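USP2 core (10nM final) preincubated 30min RT with compound in 20mM Tris-HCl pH 8.0, 2mM CaCl2, 2mM beta-mercaptoethanol, 0.05% CHAPS; 25nM Ub-CHOP2 plus 25nM reporter substrate added, fluorescence (Ex485/Em531) read after 60min.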
rTrxR1 inhibitor: qHTS Assay for Inhibitors of Mammalian Selenoprotein Thioredoxin Reductase 1 (TrxR1): qHTS; Thioredoxin reductase 1, cytoplasmic (Rattus norvegicus), O89049; recombinant rTrxR1, NADPH fluorescence consumption, selenite substrate; Potency, µM (doses to about 114 µM), usual class: inhibitors; hit rate 1% among 390,000; AID 588453, 2011; note: nearly all actives have a fitted effect of over 65% in size
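Rat TrxR1 (90 nM in the dispensed reagent) was pre-reduced with 400 uM NADPH for 5 min at room temperature, then incubated with compound for 15 min. After 400 uM selenite was added, NADPH fluorescence (Ex 340/Em 450 nm) was followed for 8 min.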
GALK inhibitor: qHTS Assay for Inhibitors of Human Galactokinase (GALK) | Potency, µM (series often up to 57.5 µM), most hits filed as inhibitors | P51570 | hit rate 0.007% among 270,000 | Purified GALK, Kinase-Glo residual ATP luminescence
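Luminescence from leftover ATP (Ultra-Glo luciferase/luciferin) served as read-out after a 1 h room-temperature reaction of 5 nM GALK with 35 uM ATP and 100 uM galactose.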
RGS4 inh: Inhibitors of Regulator of G Protein Signaling (RGS) 4: qHTS | Transcreener GDP fluorescence polarization, RGS4-accelerated GTP hydrolysis | Potency, µM (series often up to 114 µM), actives largely listed as inhibitors | hit rate 0.039% among 390,000; note: nearly all actives have a fitted effect of over 75% in size
Target sequence (P49798 whole entry, looked up): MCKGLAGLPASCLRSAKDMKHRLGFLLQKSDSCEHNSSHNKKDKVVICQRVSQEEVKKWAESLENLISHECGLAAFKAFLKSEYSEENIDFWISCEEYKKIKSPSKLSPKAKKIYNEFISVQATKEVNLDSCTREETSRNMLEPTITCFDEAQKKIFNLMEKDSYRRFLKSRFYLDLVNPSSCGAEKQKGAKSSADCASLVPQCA
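MLSMR compounds (23 nl, pin-transferred) preincubated 10 min at room temperature with a 500nM (2x) first reagent, then RGS4 at 900nM (2x) plus Transcreener GDP mix added; fluorescence polarization (620/688 nm) read before and after 90 min at 30 °C.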
Eya2 phos inh: qHTS Assay for Inhibitors of the Phosphatase Activity of Eya2; Protein phosphatase EYA2 (Homo sapiens), O00167; recombinant Eya2, OMFP fluorescence dephosphorylation (OMFP is methylfluorescein phosphate); Potency, µM (top dose mostly 76.9 µM), actives largely listed as inhibitors; hit rate 0.006% among 330,000
Target sequence (O00167 whole entry, looked up): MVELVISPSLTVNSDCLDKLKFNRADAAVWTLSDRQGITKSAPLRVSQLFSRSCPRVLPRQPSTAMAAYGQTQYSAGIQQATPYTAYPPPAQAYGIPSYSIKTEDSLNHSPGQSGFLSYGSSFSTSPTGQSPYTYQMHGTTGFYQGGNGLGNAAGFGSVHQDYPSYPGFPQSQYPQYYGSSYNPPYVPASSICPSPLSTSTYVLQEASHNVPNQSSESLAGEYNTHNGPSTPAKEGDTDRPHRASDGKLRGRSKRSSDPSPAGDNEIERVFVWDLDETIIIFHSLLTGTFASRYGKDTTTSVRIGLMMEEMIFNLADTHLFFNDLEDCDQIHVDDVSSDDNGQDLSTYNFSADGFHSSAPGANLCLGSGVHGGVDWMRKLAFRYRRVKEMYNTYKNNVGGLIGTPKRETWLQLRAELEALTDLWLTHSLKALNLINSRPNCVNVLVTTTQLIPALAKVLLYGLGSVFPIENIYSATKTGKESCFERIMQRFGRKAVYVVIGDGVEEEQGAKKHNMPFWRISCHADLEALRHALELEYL
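Eya2 protein (added as 0.2 uM solution) was preincubated with compound for 10 min at ambient temperature in 50 mM HEPES pH 7.5, 50 mM NaCl, 5 uM MgCl2, 0.05% BSA, 1 mM DTT. OMFP (added at 50 uM) then reacted 10 min; fluorescence read at 485/525 nm.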
TrxR1 substrate: qHTS Assay for Substrates of Mammalian Selenoprotein Thioredoxin Reductase 1 (TrxR1): qHTS; Thioredoxin reductase 1, cytoplasmic (Rattus norvegicus), O89049; purified TrxR1 substrate turnover, NADPH consumption readout; Potency, µM (titrated, usually from 114 µM); hit rate 0.01% among 390,000; note: nearly all actives have a fitted effect of over 50% in size
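Rat TrxR1, dispensed at 90 nM, was prereduced with 400 uM NADPH (final) for 5 min at ~22 deg C, then incubated with compound 15 min before 400 uM selenite. A first-read NADPH fluorescence drop versus no-compound background flagged substrates.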
Numbers stand for hits; 0 = inactive; ? = inconclusive; - = no result shown; [ ] = another dose, or the depositor's remark. Calls come from the whole dose curve; as a rule, active = well fitted curve in the direction sought with a large enough effect; inconclusive = small, poorly fitted or top-dose-only effect, or another doubt; inactive = no such curve, though single readings can be large; an effect the other way counts as inactive or inconclusive.

SMILES	USP2a block	rTrxR1 inhibitor	GALK inhibitor	RGS4 inh	Eya2 phos inh	TrxR1 substrate
CCN(CC)c1ccc(S(=O)(=O)N2CCOCC2)cc1NC(=O)COC(=O)/C=C/c1ccc(C)o1	0	71µM	-	0	0	0
O=C(C1COc2ccccc2O1)N1CCN(c2ccc([N+](=O)[O-])cc2)CC1 (stereo not drawn)	0	1.4µM	-	0	0	0
O=[N+]([O-])c1ccc(Cl)c(C2Nc3cccc4cccc(c34)N2)c1	0	?	0	?	0	0
Nc1ccc(/C=C/c2nccc3ccccc23)cc1	-	0	-	-	-	0
COc1cc(OC)c(C2CC(=O)N3CN(c4ccccc4)CSC3=C2C#N)cc1OC (stereo not drawn)	0	32µM	0	?	0	0
COc1ccc(-c2cc(C(=O)Nc3c(Cl)cc(Cl)cc3Cl)c3ccccc3n2)cc1OC	0	79.4µM	0	0	0	0
Cc1ccc(S(=O)(=O)N2CCC(c3nc(-c4cccs4)nc4ccccc34)CC2)cc1	-	0	-	0	-	0
CCc1ccc2[nH]c(=O)c(CN(Cc3ccco3)Cc3nnnn3Cc3ccco3)cc2c1	-	0	-	0	-	0[0.0914 µM]
Cc1ccc(NC(=O)/C=C/c2ccc(C)o2)c(C)c1	-	20µM	-	0	-	0
C#CCOCCOCCOCCNc1nc(N2CCN(C(=O)[C@H](CCCCN)n3cc(C(N)CC(C)C)nn3)CC2)nc(N2CCN(C(=O)[C@H](CCC(=O)O)n3cc(C(N)[C@H](C)CC)nn3)CC2)n1 (stereo partly drawn)	0	18µM	0	0	?	0
Cc1onc(C(=O)Nc2sc3c(c2C#N)CCCC3)c1[N+](=O)[O-]	0	15.8µM	0	0	0	0
C#CCOCCOCCOCCNc1nc(N2CCN(C(=O)[C@H](CCCCN)n3cc([C@@H](N)CC(C)C)nn3)CC2)nc(N2CCN(C(=O)[C@H](Cc3cc4ccccc4[nH]3)n3cc([C@@H](N)Cc4ccc(O)cc4)nn3)CC2)n1	0	45µM	0	0	0	0
Cc1ccnc2c(Cl)c(Cl)ccc12	-	0	-	-	-	0
CC1C/C(=C\c2cccnc2)C(=O)/C(=C/c2cccnc2)C1 (stereo not drawn)	0	50.1µM	0	?	0	0
O=C(CC(Cl)(Cl)Cl)N1CCN(/[N+]([O-])=N/Oc2ccc([N+](=O)[O-])cc2[N+](=O)[O-])CC1	-	?	-	-	-	0
O=S(=O)(c1ccc(Cl)cc1)N1CCN(Cc2ccc(O)c3ncccc23)CC1	0	0	0	0	0	0
CCOc1ccccc1C(=O)Nc1c(C(=O)Nc2ccc(F)cc2)oc2ccccc12	-	0	-	0	-	0
CCCCCCC(=O)N(O)C1CC(=O)N(c2ccc(F)cc2)C1=O (stereo not drawn)	0	3.5µM	0	?	0	0
O=[N+]([O-])c1ccc(/C=N/Nc2nc(N3CCCC3)nc(N3CCCC3)n2)o1	0	0	0	0	0	0
Cc1cnc2ccccc2c1C	-	0	-	-	-	0
CN(C)c1ccc(CCC2C=Cc3ccccc32)cc1 (stereo not drawn)	-	0	-	-	-	0
CCN(CC)/[N+]([O-])=N/OCOC(=O)C(C)c1ccc(CC(C)C)cc1 (stereo not drawn)	-	0	-	-	-	0
CN(C)c1cc(N2CCOCC2)nc(C#N)n1	-	0	-	-	-	0
COc1ccc(N(C(=O)c2cccnc2)S(=O)(=O)c2cccc([N+](=O)[O-])c2)cc1	0	0	0	0	0	0
Cc1cccc(NCc2ccc(O)c3ncccc23)c1	0	0.79µM	0	0	0	0
SMILES	USP2a block	rTrxR1 inhibitor	GALK inhibitor	RGS4 inh	Eya2 phos inh	TrxR1 substrate
CN(C)c1ccc(/C=C/c2ccnc3ccc(N)cc23)cc1	-	0	-	-	-	0
CCOc1ccc(C(C)=O)cc1COC(=O)c1ccccc1C(=O)N(C)Cc1ccccc1	0	50.1µM	-	0	0	0
CC(C)(C)OC(=O)N1C=CCC1CN1C(=O)COCC1=O (stereo not drawn)	-	0	-	0	-	0
CN(C)/[N+]([O-])=N/Oc1cc(ON=[N+]([O-])N2CCN(c3ncccn3)CC2)c([N+](=O)[O-])cc1[N+](=O)[O-]	-	?	-	0	-	0
O=C(C[n+]1cccc2cc(Cl)ccc21)c1ccc2c(c1)CCCC2	-	0	-	-	-	0[0.0914 µM]
Cc1ccc(C(=O)Nc2nnc(C)s2)o1	0	0	0	0	0	0
Cc1ccc2cc(CCl)c(Cl)nc2c1	0	45µM	0	0	0	0
CCCCC/C=C\C\C=C/C=C/C=C/[C@@H](SC[C@H](N)C(=O)NCC(=O)O)[C@@H](O)CCCC(=O)O	-	-	-	27µM	-	-
N#Cc1c2c(c(Cl)n3c1nc1ccccc13)CCCC2	-	3.5µM	-	-	-	0
CN(C)CCCN(C(=O)c1ccc([N+](=O)[O-])o1)c1nc2cc3c(cc2s1)OCO3	0	50µM	0	0	0	0
Cc1cccc(Cn2cnc3c(cnn3C(C)(C)C)c2=O)c1F	-	0	-	-	-	0
Cc1ccc(S(=O)(=O)N2CCN(c3nc(Nc4ccccc4O)nc4ccccc34)CC2)cc1	-	0	-	-	-	0
CC(C)CC1C(C#N)=C(N)Oc2n[nH]c(-c3cccs3)c21 (stereo not drawn)	0	0	0	0	0	0
CCOC(=O)c1c(N)sc(N)c1C(=O)OCC	0	0	-	?	0	0
Clc1cccc(C2Nc3cccc4cccc(c34)N2)c1	0	25µM	0	0	0	0
CN1CCCc2cc(/C=C/c3ccnc4ccccc34)ccc21	-	0	-	-	-	0
Cc1cc(C)nc(Sc2ncnc(N)c2[N+](=O)[O-])n1	0	11µM	0	0	0	0
CC(C)Sc1nnc2c3ccccc3n(C)c2n1	-	0	-	0	-	0
C#CCN(Cc1ccc(OC)cc1)S(=O)(=O)C=C	-	0	-	-	-	0
CCOC(=O)CS(=O)(=O)c1nc(-c2ccc(F)cc2)cc(C(F)(F)F)n1	0	?	0	?	0	0
Cc1ccc(CN(C)C(=O)c2cccc(S(=O)(=O)N3CCCC3)c2)o1	0	39.8µM	-	0	0	0
CN1c2ccccc2C(C)(C)C12CC(CCl)=NO2 (stereo not drawn)	0	25µM	0	0	0	0
CCS(=O)(=O)N1N=C(c2ccc(NS(C)(=O)=O)cc2)CC1c1ccccc1 (stereo not drawn)	0	?	0	0	0	0
C[C@H](NC(=O)OC(C)(C)C)C(=O)c1ccco1	-	0	-	-	-	0
Cc1cccc(NC(=O)c2ccc(-c3ccccc3[N+](=O)[O-])o2)c1	0	?	0	0	0	0
SMILES	USP2a block	rTrxR1 inhibitor	GALK inhibitor	RGS4 inh	Eya2 phos inh	TrxR1 substrate
COc1ccc(/C=C/C(=O)c2ccc([N+](=O)[O-])o2)cc1OC	0	14µM	-	0	0	0
COc1cc(OC)c(C(=O)C=Cc2ccc(OC)c(OC)c2)c(OC)c1	-	?	-	0	-	0
O=C(NCc1cccnc1)/C(=C\c1ccc(-c2cccc(Cl)c2)o1)S(=O)(=O)c1ccccc1	0	11.2µM	0	?	0	0
CCOc1cccc(C(=O)NC(=S)Nc2ccc(N3CCN(CC)CC3)cc2)c1	0	0	0	0	0	0
O=C(OCn1ncc(Cl)c(Cl)c1=O)c1ccc(F)cc1	0	-	0	-	0	-
c1ccc(C2Nc3cccc4cccc(c34)N2)cc1	0	?	0	0	0	0
